An excerpt weighted towards active compounds, which were near 0.38% of everything screened.
Rac1 mut GTP = modulators of GTP binding to human Rac1 activated mutant. 190,000 tested, 0.11% active. percent activity (GTP binding), % at 10 µM. P63000. GST-Rac1 activated beads, fluorescent GTP binding, flow cytometry; actives lie on both sides; 100% means binding = to untreated wells;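 active = GTP binding at least 20 percentage points away from the 100% baseline, in either direction, so actives lie on both sides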
Rab2 wt GTP = changes GTP binding to wildtype dog Rab2A, up or down. 190,000 tested, 0.19% active. GST-Rab2 wt beads, Bodipy-GTP binding, flow cytometry. AID 760. GTP binding activity, % at 10 µM;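 active = GTP binding activity at least 20 points away from 100%, either lowered or raised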
Rac1 wt GTP bind = human Rac1 wildtype GTP binding, inhibitors and activators; P63000; GST-Rac1 beads, fluorescent GTP binding, flow cytometry; actives lie on both sides; 0 = cold GTP competed, 100 = untreated; GTP binding activity (% of control), % at 10 µM; 190,000 tested, 0.27% active; AID 757;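 active = GTP binding activity at least 20 points away from the 100% control level, either lower or higher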
Rab7 wt modul = dog Rab7 wildtype GTP binding, inhibitors and activators | GST-Rab7 beads, fluorescent GTP binding, flow cytometry; actives lie on both sides; untreated = 100%, excess cold GTP = 0% | GTP binding activity (percent of control), % at 10 µM | 190,000 tested, 0.055% active;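 active = fluorescent GTP binding to Rab7 beads changed by at least 20 points from the 100% baseline, either direction, mostly lower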;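 also: median green fluorescence of bound Bodipy-FL-GTP per Rab7 bead population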
Cdc42 wt GTP = human Cdc42 wildtype GTP binding change, either direction; P60953; AID 761; GST-Cdc42 beads, Bodipy-GTP binding, flow cytometry; actives lie on both sides; 190,000 tested, 0.2% active; percent activity (GTP binding), % at 10 µM;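 active = percent activity GTP binding at least 20 points away from the 100% baseline, either down as inhibitor or up as activator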;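 also: median bead fluorescence of bound Bodipy-FL-GTP at 100 nM; below 100% means less GTP binding so inhibitor and above means activator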
Target sequence (P60953 whole entry, looked up): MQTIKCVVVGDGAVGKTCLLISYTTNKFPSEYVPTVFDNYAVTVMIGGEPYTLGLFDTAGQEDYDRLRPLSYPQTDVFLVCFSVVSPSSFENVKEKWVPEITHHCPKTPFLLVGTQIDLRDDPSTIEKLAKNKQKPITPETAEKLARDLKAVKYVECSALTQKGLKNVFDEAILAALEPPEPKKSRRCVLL
HRas wt GTP = changes GTP binding to wildtype human HRas | P01112 | GTP binding activity, % at 10 µM | 190,000 tested, 0.14% active | GST-Ras wt beads, Bodipy-FL-GTP binding, flow cytometry; actives lie on both sides | AID 759;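 active = GTP binding activity at least 20% away from the 100% baseline, either lowered as inhibitor or raised as activator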
Target sequence (P01112 whole entry, looked up): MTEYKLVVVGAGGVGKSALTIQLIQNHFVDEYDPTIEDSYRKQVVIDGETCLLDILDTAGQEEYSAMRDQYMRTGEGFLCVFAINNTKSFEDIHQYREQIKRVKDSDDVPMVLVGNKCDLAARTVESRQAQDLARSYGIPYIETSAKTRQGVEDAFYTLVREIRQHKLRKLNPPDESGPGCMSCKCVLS
Each line names hits and unclear results; the compound was inactive in the other large screens; [ ] = another dose, or the depositor's remark.

CCOc1ccc(C(CC(=O)O)NC(=O)c2sc3ccccc3c2Cl)cc1 (centres undefined)	none
CCOC(=O)c1cc(C(=O)NC(C)c2ccccc2)c(C)[nH]c1=O (centres undefined)	none
Cc1ccc(/C=N/NC(=O)c2ccc(Cn3cc([N+](=O)[O-])cn3)o2)cc1	none
O=C(Oc1c(Br)cc(C(=S)N2CCOCC2)cc1Br)c1ccc(Cl)cc1	Rac1 mut GTP 77, Rab2 wt GTP 78, Cdc42 wt GTP 75
CCCCOC(=O)CSC(=S)N(C)Cc1cccs1	none
CCn1nc(C(=O)OCC(=O)c2cc(C)n(Cc3cccs3)c2C)c2ccccc2c1=O	Rac1 mut GTP 74.0, Rab2 wt GTP 76.0, Rac1 wt GTP bind 78.0, Cdc42 wt GTP 77.0
COc1ccc(C(=O)c2c(O)cc(-c3ccc(OC)cc3)oc2=O)cc1	Rac1 wt GTP bind 137[activator], Rab7 wt modul 125[activator]
O=C(CN1CCN(CCOCCO)CC1)N1c2ccccc2Sc2ccc(Cl)cc21	Rac1 wt GTP bind 120[activator]
COc1ccc2nc(NNC(=O)c3cc(=O)c4ccccc4o3)sc2c1	none
CC1(C)OC(=O)C(=Cc2ccc(-c3ccc(S(N)(=O)=O)cc3)o2)C(=O)O1	none
O=C(CCl)Nc1cccn2ncnc12	Rac1 wt GTP bind 120[activator]
COc1ccccc1C(=O)Nc1nc(-c2ccc3c(c2)OCCO3)cs1	Rac1 mut GTP 78, Rac1 wt GTP bind 78, Cdc42 wt GTP 78
CN(C(=O)COC(=O)c1cc(S(=O)(=O)N2CCOCC2)c(Cl)cc1Cl)C1CCS(=O)(=O)C1 (centres undefined)	none
CC(C)n1c(O)c(N=Nc2ccc(Cl)nn2)c2ccccc21	Rab2 wt GTP 129.0[activator], HRas wt GTP 121.0[activator]
COc1cc(/C=C2/SC(=Nc3ccc(O)cc3)NC2=O)cc(OC)c1O	Rac1 mut GTP 79.0, Rab2 wt GTP 70.0, Rac1 wt GTP bind 59.0, Cdc42 wt GTP 69.0, HRas wt GTP 74.0
O=C(O)c1ccc(/C=N/NC(=O)c2cc(-c3ccc4c5c(cccc35)CC4)n[nH]2)cc1	Rac1 wt GTP bind 76, Cdc42 wt GTP 78
COc1cc(/C=N/Nc2nc(C)nc3c2cnn3-c2ccccc2)ccc1O	Rab2 wt GTP 79, Rac1 wt GTP bind 70, Cdc42 wt GTP 77
COc1ccccc1NC(=O)CSc1nnc(COc2ccccc2OC)n1C	none
CC(C)NC(=O)C12CC3CC(C1)CC(n1cnc(Cl)n1)(C3)C2	Rac1 wt GTP bind 121[activator]
CCCCCC1CCC(c2n[nH]c(=S)n2C)CC1 (centres undefined)	none
Cc1c(NS(=O)(=O)c2ccc3c(c2)Cc2ccccc2-3)c(=O)n(-c2ccccc2)n1C	Rac1 mut GTP 76, Cdc42 wt GTP 78
COc1cc([N+](=O)[O-])cc(/C=N/NC(=O)c2ccc(NC(=O)c3ccc(C)cc3)cc2)c1O	Rab2 wt GTP 78
COc1cc(SC#N)ccc1N=Cc1c(C)[nH]n(-c2ccc(Cl)cc2)c1=O	none
O=C(NNc1nc2c(F)cccc2s1)c1cc(=O)c2ccccc2o1	Rac1 mut GTP 76
COc1ccc(/C=C2\CCCC3C2=NN(C(=O)c2scnc2C)C3c2ccc(OC)c(OC)c2)cc1OC (centres undefined)	Rab2 wt GTP 66, Cdc42 wt GTP 66, HRas wt GTP 67
Cc1c(NS(=O)(=O)c2ccc3c(c2)n(C)c(=O)n3C)c(=O)n(-c2ccccc2)n1C	none
COc1ccc(OCC(=O)Nc2nonc2NC(=O)COc2ccc(OC)cc2)cc1	Rac1 wt GTP bind 79
CCCc1nnc2c(N(C)S(=O)(=O)c3ccc(C)cc3)nc3ccccc3n12	none
CN1/C(=C\C=C(/C#N)C(=O)Nc2ccc(Cl)cc2)C(C)(C)c2ccccc21	Rab2 wt GTP 133[activator]
N#C/C(=C/c1ccc([N+](=O)[O-])cc1)C(=O)Nc1ccccc1O	none
COc1ccc(/C=N/NC(=S)Nc2cc(S(=O)(=O)N3CCOCC3)ccc2N2CCOCC2)cc1O	Rac1 wt GTP bind 136[activator]
COc1cc(/C=N/NC(=O)c2cnn3c(C)cc(-c4ccccc4)nc23)ccc1O	none
COc1cccc(-n2c(SCC(=O)NCCC3=CCCCC3)nc3n[nH]c(C)c3c2=N)c1	Rab2 wt GTP 76, Cdc42 wt GTP 75, HRas wt GTP 73
COc1cccc(-n2nnnc2S(C)(=O)=O)c1	Rac1 mut GTP 70, Cdc42 wt GTP 72
COc1ccc(CNc2nc3c(c(=O)n(Cc4ccc(Cl)cc4)c(=O)n3C)n2C)cc1	Rab2 wt GTP 78, Cdc42 wt GTP 79
COc1cc(/C=N/NC(=O)CN(Cc2ccccc2)S(=O)(=O)c2ccc3c(c2)OCCO3)ccc1O	Rab2 wt GTP 78, Rac1 wt GTP bind 78
CCCCNS(=O)(=O)c1ccc(NC(=O)Cc2ccc(OC)cc2)cc1	none
OC(CN1CCN(Cc2ccc3c(c2)OCO3)CC1)c1c[nH]c2ccccc12 (centres undefined)	Rac1 wt GTP bind 122.0[activator]
O=C(N1CCOCC1)C12CC3CC(C1)CC(n1cnc(Cl)n1)(C3)C2	none
CCN1/C(=C\C=C2\C(=O)N(c3ccccc3)C(=S)N2C)Sc2ccccc21	HRas wt GTP 78.0
O=C(O)CCSc1nc2ccccc2s1	none
CC1CCN(S(=O)(=O)c2ccc(C(=O)NNC(=O)C3CC3)cc2)CC1	none
CCCc1ccc(OCC(=O)NNC(=O)c2cccnc2)cc1	none
COc1cc(/C=N/Nc2ccc(S(N)(=O)=O)cc2)cc(OC)c1OC	Rac1 wt GTP bind 79
NS(=O)(=O)c1ccc(-c2ccc(/C=C3\C(=O)Nc4cc(Cl)ccc43)o2)cc1	Rab2 wt GTP 76, Rac1 wt GTP bind 68, Cdc42 wt GTP 73, HRas wt GTP 76
Cc1c(C(O)CN2CCN(Cc3ccc4c(c3)OCO4)CC2)c2ccccc2n1C (centres undefined)	none
COc1ccccc1/C=C/C(=O)NCc1cccnc1	none
CCCc1cc(NCC2CCCO2)n2c(nc3ccccc32)c1C#N (centres undefined)	none
O=C(O)CC/C(=C\c1ccc(N2CCCC2)c([N+](=O)[O-])c1)c1nc2ccccc2s1	Rac1 mut GTP 75, Rab2 wt GTP 74, Cdc42 wt GTP 75, HRas wt GTP 79
O=C(Nc1cnn(C23CC4CC(CC(C4)C2)C3)c1)c1cnn2cccnc12	Rab2 wt GTP 121[activator], Rac1 wt GTP bind 138[activator], Cdc42 wt GTP 129[activator], HRas wt GTP 123[activator]
CCOC(=O)CSc1ccc2nnc(-c3cccs3)n2n1	none
COc1ccc(-c2csc(NC(=O)c3ccc(OCC(=O)N4CCOCC4)c(OC)c3)n2)cc1OC	none
CC1=NC(=O)C(N=Nc2ccccc2)N1c1ccccc1 (centres undefined)	none
Cn1cc(C=C2C(=O)CC(C)(C)CC2=O)c2ccccc21	Rac1 mut GTP 34, Rab2 wt GTP 32, Rac1 wt GTP bind 33, Rab7 wt modul 20, Cdc42 wt GTP 31, HRas wt GTP 38
CCOC(=O)C1(C)NC(c2ccccc2F)C2C(=O)N(CC)C(=O)C21 (centres undefined)	none

Bioassay records from PubChem BioAssay.
